Screens from PubChem.
Rv3671c inh – inhibits the M. tuberculosis serine protease Rv3671c; P9WHR9; inhibition, % at 5.96 µM; AID 2606; 320,000 compounds, 0.048% hits; in the data active means inhibition above about 38%;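 further: extracellular domain of Rv3671c used as enzyme; 0% = enzyme with DMSO and 100% = no enzyme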
PriA SSB inh – K. pneumoniae PriA-SSBct interaction inhibition; AlphaScreen SSBct-PriA binding, biotinylated peptide; inhibition, % at 33 µM; 430,000 compounds, 0.6% hits; in the data active means inhibition mostly above about 37%, no sharp cut-off; inactive means mostly below about 20%;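 further: plate controls were negative control peptide for no effect and reference peptide for full effect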
PrP UTR inh – suppresses PrP 5' UTR mRNA reporter expression; AID 488862; inhibition, % (concentration not given with the values); cell-based PrP 5' UTR mRNA reporter, plate reader; 340,000 compounds, 0.35% hits; in the data active means inhibition above about 52%; further: 0 = median of the neutral control wells
PrPC surface inh – reduces human prion protein on the cell surface | inhibition, % at 13.8 µM | 370,000 compounds, 0.43% hits | cell surface PrPC, TR-FRET read-out | P04156; in the data active means inhibition above about 24%; further: 0% = median of the test wells and 100% = reference compound wells
Mtb UGM inh – Mtb UDP-galactopyranose mutase inhibition; P9WIQ1; purified UGM, fluorescence polarization probe displacement; inhibition, % at 10 µM; 320,000 compounds, 0.06% hits; AID 504406; in the data active means inhibition above about 10%, passing the limit was not always enough
FadD28 binding – blocks FadD28 binding to the bisubstrate probe; fluorescence polarization; inhibition, % at 12.5 µM; 360,000 compounds, 0.22% hits; AID 588549; in the data active means inhibition above about 8.5%, passing the limit was not always enough
PrPC confirm – confirmation of inhibitors of cell surface human prion protein. shares compounds with PrPC surface inh. cell surface PrPC level, TR-FRET. inhibition, % at 13.8 µM. 1,500 compounds, 65% hits. AID 743200; in the data active means inhibition above about 25%
LD9 tox – kills or reduces viability of LD9 cells in PrPc counter-screen; shares compounds with PrPC surface inh; inhibition, % at 13.8 µM; LD9 cells cytotoxicity, luminescence viability; 1,500 compounds, 29% hits; AID 743201; in the data active means inhibition above about 9.5%
* = called active by the depositor; i = inactive; . = no result given. An excerpt weighted towards active compounds, which were near 1.2% of everything screened.

SMILES	Rv3671c inh	PriA SSB inh	PrP UTR inh	PrPC surface inh	Mtb UGM inh	FadD28 binding	PrPC confirm	LD9 tox
Cc1cc(-c2ccccc2)n(-c2cc(NN=Cc3ccccc3O)ncn2)n1	.	-8.1	.	.	.	.	.	.
CO[C@H]([C@H](C)/C=C/N(C)C=O)[C@@H](C)C(=O)CC[C@H](C)[C@H](O)[C@H](C)[C@H]1OC(=O)/C=C/C(C)=C/[C@H](O)[C@H](OC)C[C@@H]2C=CC[C@@H](C[C@H](OC)[C@@H](CO)[C@@H](OC)C[C@@H](OC)[C@@H]1C)O2	.	.	.	37.5*	.	.	31.8*	23.4*
Cn1c(=O)cc(OCCCC(=O)Nc2cc(-c3ccncc3)ccn2)c2ccccc21	.	.	.	27.5*	.	.	34.6*	13.4*
Cc1ccc(Nc2c(-c3ccccn3)nc3cccc(C)n23)cc1	13.8	101.1	25.9	29.9*	-0.7	0.2	18.5	40.2*
COc1ccccc1-c1ncn(Cc2cccc(-c3ccccc3)c2)c1CC(C)C	.	.	.	27.2*	.	.	14.8	7.4
Cc1ccc(C)c(S(=O)(=O)N2CCN(C(=O)c3ccccc3Cc3ccccc3)CC2)c1	-0.9	-14.1	-17.4	55.3*	-0.2	-3.6	0.2	-2.7
O=C(O)CCSc1ccc2ccccc2n1	7.9	-11.1	-0.8	82.3*	-0.7	-1.8	88.7*	-2.6
CSc1ccccc1-c1n[nH]c(=S)o1	.	-11.5	-21.7	66.1*	.	-2.8	83.2*	-6.8
O=C(CCSc1ccc(Cl)cc1)Nc1nc2c(s1)CCC2	.	1.0	.	.	.	.	.	.
CCOC(=O)N1CCN(C(=O)c2ccc3c(c2)sc2nc(-c4ccc(OC)cc4)cn23)CC1	4.8	7.6	-31.8	-1.3	-5.0	0.9	.	.
CC(C)(C)C(=O)/C(=C/c1ccncc1)n1cncn1	5.0	-4.9	-3.2	34.1*	1.8	-4.0	1.1	44.2*
CCCCCCCCCC(=O)OCC(O)CO (centres undefined)	-1.4	-11.1	-1.1	11.5	-2.5	-0.3	.	.
O=C(NCCn1ccc(-c2cccs2)n1)NCc1cccs1	.	-6.0	.	.	.	.	.	.
Cc1cc2ccccc2n1CCN	.	1.0	.	.	.	.	.	.
Cc1ccc(NC(=O)CSc2ncnc3ccccc23)cc1S(=O)(=O)N1CCOCC1	2.0	-1.8	-2.0	61.1*	0.8	-0.9	55.3*	-10.9
CCNS(=O)(=O)c1cc(C(C)C)ccc1OCC	.	-17.0	.	.	.	.	.	.
COc1cnc(-c2ccccn2)nc1N(C)c1ccccc1	-9.4	97.9*	-3.5	34.0*	1.3	-5.3	26.7*	23.4*
CO[C@H]([C@H](C)/C=C/N(C)C=O)[C@@H](C)C(=O)CC[C@H](C)[C@H](O)[C@H](C)[C@H]1OC(=O)/C=C/C(C)=C/C[C@H](O)C[C@@H]2C=CC[C@@H](C[C@H](OC)[C@@H](CO)[C@@H](OC)C[C@@H](OC)[C@@H]1C)O2	.	.	.	38.3*	.	.	34.2*	24.5*
CC(C)c1nc(SCC(=O)Nc2ccc(N3CCOCC3)cc2)c2ccccc2n1	-0.5	-3.0	-5.0	33.4*	-1.5	0.5	52.5*	-2.3
CCNc1nc2c(c(=O)n(C)c(=O)n2C)n1Cc1ccc(Cl)cc1	9.4	0.1	-14.5	12.1	-4.0	-2.6	.	.
CC[C@@]1(O)C(=O)OCc2c1cc1n(c2=O)Cc2cc3ccccc3nc2-1	-5.0	.	.	.	1.0	.	.	.
COc1ccc(NC(=O)NNC(=O)COc2ccc3cc(Br)ccc3c2)cc1OC	-35.9	-13.9	-24.3	41.5*	-2.3	-3.8	69.0*	-7.3
COc1cccc2cc(-c3csc(NC(=O)c4ccccc4S(C)(=O)=O)n3)oc12	.	7.0	.	.	.	.	.	.
O=C(Nc1ccc(N2CCN(C(=O)c3ccco3)CC2)cc1)c1ccc2c(c1)OCO2	-11.2	-4.6	-12.0	25.3*	-2.2	-0.2	14.9	2.9
CCCCC(=O)N(C)c1c(CC)nc2c(OCC3CCCCC3)cccn12	.	.	.	31.0*	.	-3.1	17.6	-8.8
SMILES	Rv3671c inh	PriA SSB inh	PrP UTR inh	PrPC surface inh	Mtb UGM inh	FadD28 binding	PrPC confirm	LD9 tox
COc1ccccc1NS(=O)(=O)c1ccc(N/N=C/c2ccccc2C(=O)O)c([N+](=O)[O-])c1	.	i	.	.	.	.	.	.
CCOc1ccccc1C(=O)Nc1ccc2nc(C)[nH]c(=O)c2c1	.	.	.	26.2*	.	.	4.2	1.5
CN(C)S(=O)(=O)Oc1cccc(C(=O)Nc2cccc(Cl)c2)c1	-14.4	-28.1	-47.8	24.4*	0.3	-2.7	22.3	19.8*
CCOc1cccc2cc(-c3csc(NC(=O)Cc4ccc(SCC)cc4)n3)oc12	.	-4.0	.	.	.	.	.	.
O=C(NCc1nnc(SCC(=O)N2CCOCC2)o1)c1ccccc1F	-1.6	4.6	-7.9	-6.4	-0.7	-0.3	.	.
COc1ccc(C(=O)Nc2noc3ncccc23)cc1OC	.	-1.0	.	.	.	.	.	.
Cn1nnnc1Sc1ncnc2scc(-c3ccc(Br)cc3)c12	-7.2	12.8	-1.9	25.0*	4.6	-3.0	27.4*	22.4*
CCOC(=O)c1sc(-c2ccc(Br)cc2)cc1N	2.8	-12.1	-155.1	2.2	1.7	-2.4	.	.
CNc1ncc(C(=O)c2ccc(Br)cc2)s1	.	-9.0	-55.7	26.2*	.	-3.1	45.7*	-2.2
CCc1nc(SCC(=O)OC(C)C)c2ccccc2n1	0.7	-13.1	-11.9	82.7*	-0.1	-3.1	97.3*	-5.7
O=C(NCCCO)c1cc2ccccc2[nH]1	-6.8	2.3	-31.3	-7.7	-6.3	-1.3	.	.
Nc1ccccc1Nc1ccncc1[N+](=O)[O-]	-8.4	-11.0	-30.4	-29.2	0.5	-2.9	.	.
CCCC(=O)OCc1cnc(C)c2oc(=O)c(C(=O)Nc3cccc(C)c3)cc12	.	18.0	.	.	.	.	.	.
O=C(N=Nc1c(O)[nH]c2ccc(Br)cc12)c1cc(-c2cccc([N+](=O)[O-])c2)n[nH]1	.	-3.0	.	.	.	.	.	.
O=S(=O)(c1ccc(F)cc1)N1CCN(c2ncnc3c2cnn3-c2ccccc2)CC1	-1.4	-13.5	-0.9	4.6	-0.7	-2.1	.	.
Cc1ccnc(NC(=O)Cn2c(=O)oc3cc(S(=O)(=O)N4CCCC4)ccc32)c1	-2.7	-5.4	-13.5	-0.1	-2.1	-6.2	.	.
CCCc1nc(SCC(=O)NNC(=O)C2CCCCC2)c2ccccc2n1	0.6	-17.6	-23.4	41.3*	2.3	-1.7	110.1*	-3.2
CSCCC(C)(O)CNC(=O)C(=O)Nc1ccc(F)c(Cl)c1 (centres undefined)	.	-6.0	.	.	.	.	.	.
CCOC(=O)CSc1nc2ccccc2n1C(=O)OCC	-7.5	-11.7	3.6	2.7	-0.7	0.3	.	.
COC(=O)Cc1c(C)c2ccc(OCC(=O)N3CCC(C)CC3)c(C)c2oc1=O	0.6	-3.6	-24.0	28.1*	-4.0	0.0	40.5*	3.9
CC(C)(C)OC(=O)C[C@H]1C/C=C/C[C@@H](CC(=O)N[C@H](CO)Cc2ccccc2)C(=O)N2CCC[C@H]2COC1=O	.	-11.2	.	.	.	.	.	.
Cc1cc(=O)c(OCc2ccc(F)cc2)cn1CC(=O)Nc1ccc2c(c1)OCCO2	.	-17.0	.	.	.	.	.	.
Cc1ccc(C(=O)Nc2nc(C(C)(C)C)cs2)s1	0.4	-20.4	-65.8	43.0*	-0.9	-6.2	42.1*	-10.8
CCOc1cc2[nH]c(=S)n(C(C)C)c(=O)c2cc1OCC	0.2	-7.0	-24.2	32.7*	-2.9	-0.6	35.8*	-0.7
CC1CCC(NC(=O)CNC(=O)Cc2cccc3ccccc23)CC1 (centres undefined)	1.2	-12.0	-10.3	31.2*	-0.7	-4.4	0.0	-5.5
Cc1ccc(NC(=O)c2cc(S(=O)(=O)N(C)C)ccc2N2CCCC2)cc1S(=O)(=O)N(C)C	7.5	4.3	2.3	44.0*	1.1	-2.0	37.0*	-5.2
Cc1ccccc1-c1nnc2n1N=C(c1ccc(O)c(O)c1)CS2	.	.	.	-7.6	.	.	.	.
